KLK7 zymogen act: proKLK7 zymogen activators, primary screen, biochemical, fluorescence intensity | activation, % at 7 µM | 0.9% of 370,000 active | purified proKLK7, EDANS-DABCYL substrate fluorescence; 100% is mature enzyme control, 0% vehicle | Kallikrein-7 (Homo sapiens), P49862;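 active = activation above the mean of all tested compounds plus 3 SD, computed per campaign excluding outliers beyond control limits, cut at about 13% in these data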
PfGluPho inh: PfG6PD enzyme inhibitors, primary screen, biochemical, fluorescence intensity, uHTS; glucose-6-phosphate dehydrogenase-6-phosphogluconolactonase (Plasmodium falciparum 3D7); PfGluPho enzyme, NADPH resazurin-diaphorase fluorescence; inhibition, % at 20 µM; 0.78% of 350,000 active; AID 504690, 2011;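 active = inhibition reaching at least a set limit at 20 µM in the primary screen, cut at about 59% in these data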;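 note: 0% = DMSO wells with substrate and 100% = DMSO wells lacking glucose-6-phosphate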
FAS TE block: FAS thioesterase domain inhibitors, primary screen, biochemical, fluorescence intensity, uHTS; recombinant FAS-TE, OMFH fluorogenic substrate, fluorescence endpoint; inhibition, % at 15 µM; 0.67% of 360,000 active; AID 602261, 2012;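 active = compounds whose normalised, plate-corrected inhibition of enzyme fluorescence in the single-dose primary screen is 50% or more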;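 note: 0% = DMSO with enzyme and 100% = substrate without enzyme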
Neddylation inh: inhibitors of cullin neddylation, primary screen, biochemical, TR-FRET, uHTS, NAE and Ubc12; 0.58% of 360,000 active; calls only at 25 µM; NEDD8-conjugating enzyme Ubc12 (Homo sapiens) + NEDD8-activating enzyme E1 regulatory …; in the data active = inhibition above about 36%
Starred values were filed as active, the others as inactive; i = inactive; · = no result shown; + = active, no number. Hits are enriched below; roughly 2.7% of the tested compounds scored in any of these assays.

SMILES	KLK7 zymogen act	PfGluPho inh	FAS TE block	Neddylation inh
COc1ccc(C2=NN(C(=O)c3cccc([N+](=O)[O-])c3)C(c3cccc([N+](=O)[O-])c3)C2)cc1 (stereo not given)	0.5	13.8	50.1*	i
Cc1ccc2nc(-c3ccc(NC(=O)CSc4nnc(-c5cc(-c6ccc(F)cc6)n[nH]5)n4N)cc3)sc2c1	4.6	·	·	·
O=c1c2cc(F)ccc2sn1-c1ccccc1	0.2	113.5*	-9.4	i
COCC1CCN(C(=O)c2cc(COc3cccc4cnccc34)on2)CC1	10.0	6.0	-2.7	+
Cc1ccc(S(=O)(=O)N2[C@@H](c3ccc(Br)cc3)C(C(=O)O)=CC[C@H]2c2ccc(C(C)C)cc2)cc1	-0.2	-31.5	25.0	i
COc1cccc(N=c2oc3ccccc3cc2-c2nc3ccccc3[nH]2)c1	-18.4	31.2	19.3	+
CCOC(=O)c1ccc(Nc2nc(N)c3cc(OC)c(OC)cc3n2)cc1	·	4.8	1.3	+
COc1ccc2sc(-c3ccc(SC)cc3)c(C#CCO)c2c1	-33.7	11.4	13.4	+
COc1ccc(/C=C/C(=O)NC(=S)NNC(=O)c2cnccn2)cc1	-0.1	-10.6	0.3	+
COc1ccccc1[C@@H]1C(c2cccc(Cl)c2)=NN(c2ccccc2)[C@H]1C(=O)N1CCOC1=O	·	7.6	91.0*	i
C=CCN(CC#CCN(C)C(=O)c1cccn1C(=O)OC(C)(C)C)Cc1ccc(OC)cc1OC	-0.2	·	·	·
CCOc1ccc2nc(S(=O)(=O)NC(=O)C3(C)CCN3C(=O)c3c(C)noc3C)sc2c1 (stereo not given)	0.0	·	-7.0	i
CCC(C)[C@@H](NC(=O)OC(C)(C)C)c1nnc(S(=O)(=O)Cc2cccc(C)c2)o1 (stereo not given in full)	0.2	8.5	60.0*	i
CCOc1cc(S(=O)(=O)NCc2ccco2)c(OCC)cc1-n1cnnn1	0.3	-16.9	0.5	+
CC(C)(C)OC(=O)NCCc1onc(-c2ccccc2F)c1C(=O)O	0.4	-6.2	-8.4	i
C=CCN1[C@@H](C)COc2cccc(N3CCCC3)c2S1(=O)=O	0.5	·	·	·
CC(C)(C)c1ccc(CNc2ccc([N+](=O)[O-])cn2)cc1	0.3	3.9	-96.5	i
c1ccc(-c2nc3ccccn3c2-c2ccccc2)cc1	-1.5	-2.2	14.8	+
COc1cccc(NC(=O)c2cc(-c3ccco3)nc3ccccc23)c1	-8.2	-2.0	2.8	+
COC(=O)c1ccc(C)c(NC(=O)CCSc2ccc(Cl)cc2)c1	0.0	4.8	-0.9	i
CC1=C(SCc2ccccc2)C(=O)c2ccccc2C1=O	-1.1	105.1*	8.3	i
COC1=C/C(=C/c2c(O)c(C#N)c3ccccn23)C=CC1=O	-1.8	25.2	-6.2	+
CC[C@H](CCCCCC#N)CCC(=O)N(c1ccccc1)c1ccccc1	-0.5	·	·	·
Cc1cccc(C2=NN(c3ccc(Br)cc3)[C@@H](C(=O)N3CCOC3=O)[C@@H]2c2ccc(F)cc2)c1	-218.1	14.6	74.0*	·
COc1ccc(CN(CCN2CCOCC2)C(=O)c2cc(F)ccc2C)cc1OC	-0.1	·	·	·
SMILES	KLK7 zymogen act	PfGluPho inh	FAS TE block	Neddylation inh
COc1ccc(C(=O)Cn2c3ccccc3n3nc(CCC(=O)O)c(=O)nc23)cc1OC	0.4	6.3	-4.3	+
Cc1ccccc1C(=O)N(C)[C@H]1C[C@H]2c3[nH]c4c(-c5ccc6c(c5)OCO6)cccc4c3CCN2C[C@H]1[C@H](C)O	0.6	·	·	·
COC(=O)[C@H](CC(C)C)N(Cc1cn(Cc2ccc(C)cc2)nn1)S(=O)(=O)c1ccccc1Br	0.9	·	·	·
Cc1cccc(C2=NN(c3ccc(Br)cc3)[C@@H](C(=O)N3CCOC3=O)[C@@H]2c2ccc(Cl)cc2)c1	·	30.6	74.3*	·
O=C(C1=NN(c2ccccc2)C2C(=O)N(c3cccc(Cl)c3)C(=O)C12)c1ccccc1 (stereo not given)	-0.4	-7.8	64.4*	i
C=CCc1c(C)c(C#N)c2nc3ccccc3n2c1N1CCCCC1	-0.2	-21.0	-0.8	i
C[C@@H]1CC=C[C@H]2[C@H]1C(=O)N(Cc1ccccc1)[C@H]2c1ccc(/C=C/c2ccccc2)cc1F	-0.1	15.0	19.7	+
Cc1cccc(NC(=O)Cn2nc(-c3ccco3)ccc2=O)c1C	9.5	-7.8	1.3	+
Fc1ccc(Cn2ccc3ccc(-c4ccc5ccn(Cc6ccc(F)cc6)c5c4)cc32)cc1	-2.3	·	·	·
COc1ccc(-c2cc(-c3nnc(SCC(=O)Nc4nccs4)n3N)[nH]n2)cc1	-0.3	·	·	·
COc1ccccc1OCC(=O)Nc1cccc(-c2nnc(-c3ccco3)o2)c1	0.1	3.4	11.4	i
Cc1cccn2c(=O)c3cc(C(=O)NCc4ccco4)c(=N)n(C4CCCC4)c3nc12	-115.3	48.8	0.0	·
CN1CCc2c(sc3c2C(=O)NC(c2ccccn2)N3)C1 (stereo not given)	-4.1	11.5	-36.6	+
COc1ccc(C(=O)Nc2cc(OC)c(Cl)cc2Cl)cc1	-0.2	-17.4	5.8	i
CN(C)CCNc1nc(-c2ccccc2CO)c2sccc2n1	6.8	·	-10.0	i
Cc1[nH]c2ccccc2c1C(=O)C(C)OC(=O)c1ccccc1NCCO (stereo not given)	0.9	12.6	3.5	+
NC(=O)C1CCN(c2nc(-c3cccs3)cs2)CC1	·	73.2*	7.3	i
CN1CCN(c2ncnc3c2[nH]c2ccc(F)cc23)CC1	19.8*	2.8	-3.7	·
COC(=O)[C@]1(CNC(=O)Nc2ccc(C)c(Cl)c2)CC(=O)N(C)[C@@H]1c1ccccc1	-0.4	·	·	·
COC(=O)c1cc(=O)nc2sc(-c3ccc(F)cc3)nn12	·	59.1*	-4.3	i
CC(C)(C)n1nnnc1CN(Cc1ccco1)Cc1cc2cc3c(cc2[nH]c1=O)OCO3	28.2*	14.8	-8.2	·
Cc1cc(C)cc(N2CCCn3c2nc2c3c(=O)n(CC(=O)OCc3ccccc3)c(=O)n2C)c1	·	12.8	21.6	i
CCOCCCNC(=O)C(NC(=O)c1ccccc1O)c1ccc(Cl)cc1 (stereo not given)	·	13.0	1.2	+
Cc1ncc(C(=O)O)c(C(=O)O)c1N	1.1	-4.3	-6.2	+
O=C1C=CC(=O)N1c1cccc(-c2ccccc2)c1	0.1	97.9*	11.4	i
SMILES	KLK7 zymogen act	PfGluPho inh	FAS TE block	Neddylation inh
COC(=O)c1cc2c(c3c4cc(C)ccc4n(C(=O)c4ccccc4)c13)C(=O)N(Cc1ccccc1)C2	-1.8	·	·	·
COc1ccc2nc(Nc3sc4c(c3C(N)=O)CCCC4)sc2c1	-4.0	66.7*	2.2	i
Cc1cc(C)nc(SCc2nc3ccccc3n2C)n1	-0.6	-11.5	-4.4	i
Brc1ccc(-c2ccc3c(n2)CCCN3Cc2ccccn2)cc1	-1.4	·	·	·
Clc1ccc(-c2nc3ccccn3c2CN2CCCCC2)cc1	-0.4	-5.5	4.2	i
Cc1ccc(-n2sc3ccccc3c2=O)cc1S(=O)(=O)N1CCCCC1	0.1	127.0*	-7.1	i

Source: PubChem BioAssay
